As usually defined, the AC50 is the concentration giving half of the maximal activity seen.

Inconclusive results are not listed. Activity calls are given as the source filed them. The calls were made as follows: active = hit-call score of the fitted dose curve at least 0.9, where 1 is the maximum; inconclusive = response in the unintended direction; inactive = score below 0.9.

For the test, the system named is rainbow trout Peroxisome Proliferator-activated Receptor alpha (PPARa), gene 110490141. The test is described as follows: ATG_rtPPARa_EcoTox2: Attagene TRANS-FACTORIAL EcoTox-2 HepG2 Assay for rainbow trout Peroxisome Proliferator-activated Receptor alpha (PPARa). The method, then:
ATG_EcoTox2 is a cell-based, multiplexed assay created by modifying the existing Attagene TRANS-FACTORIAL system to include a panel of nuclear receptors from some or all the following species: human (Homo sapiens), african clawed frog (Xenopus laevis), rainbow trout (Oncorhynchus mykiss), japanese medaka (Oryzias latipes), and zebrafish (Danio rerio). The ECOTOX2-FACTORIAL format uses HepG2, a human liver cell line, with measurements taken at 24 hours after chemical dosing in a 24-well plate. ATG_rtPPARa_EcoTox2 is one of 29 assay components calculated in the ATG_EcoTox2 assay. It is designed to make measurements of mRNA induction, a form of inducible reporter, as detected with fluorescence intensity signals by Reverse transcription polymerase chain reaction (RT-PCR) and Capillary electrophoresis technology.The assay endpoint ATG_frPPARa_EcoTox2 was analyzed in the positive analysis fitting direction relative to DMSO as the negative control and baseline of activity. Using a type of inducible reporter, measures of mRNA for gain-of-signal activity can be used to understand the reporter gene at the transcription factor-level as they relate to the gene PPARa. Furthermore, this assay endpoint can be referred to as a primary readout, because this assay has produced multiple assay endpoints where this one serves a reporter gene function. […]

Turning to `O=S(=O)(O)C(F)(F)C(F)(F)C(F)(F)C(F)(F)C(F)(F)C(F)(F)F`, the half-maximal activity concentration (AC50) is 30.6 µM (active).
Regarding `O=C(O)C(F)(F)C(F)(F)C(F)(F)C(F)(F)C(F)(F)C(F)(F)C(F)(F)F`, the concentration at half-maximal activity (AC50) is 54.2 µM (active).

For the origin of these results see PubChem BioAssay AID2284347 (EPA ToxCast).
